Reference: PubChem BioAssay (Tox21)
Values without a mark were called inactive. Records with an inconclusive call do not appear. Where a call stands in place of a potency, no number is given. Activity calls are given as the source filed them. Unless noted, calls come from the whole dose curve.

Assays:
[1] = qHTS assay to identify small molecule antagonists of the sonic hedgehog signaling (Shh) pathway (AID 1259369); conditions: NIH/3T3 Gli1-Luc reporter, Shh antagonist, luminescence 24 h; series mostly up to 92.4 µM; note: nearly all actives have a fitted effect of over 45% in size; note: potency is the fitted concentration of half-maximal effect
How it was run: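 Luminescence readout: firefly Luc under Gli1 response element in 3T3Gli1-Luc cells (NIH/3T3 clone). Antagonist mode, stimulation by conditioned medium; compound exposure 24hr at 37 C, 5% CO2.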

[2] = qHTS assay to identify small molecule agonists of the androgen receptor (AR) signaling pathway in the presence of an antagonist - cell viability counter screen (AID 1259379; active = well fitted curve in the direction sought with a large enough effect in the repeat runs; an effect the other way counts as inactive or inconclusive;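 note: MDA-kb2 human breast cancer cells carrying an MMTV luciferase reporter; nearly all actives have a fitted effect of over 25% in size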); conditions: MDA-kb2 viability, CellTiter-Fluor, 16 h; series mostly up to 92.4 µM
How it was run: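 Viability counter screen: CellTiter-Fluor fluorescence, measured in the same wells as the luciferase read-out. MDA-kb2 cells, 3,000/well, with nilutamide at 3.0uM final and compounds at 15 concentrations, 16 hr at 37C, 0% CO2.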

[3] = qHTS assay to identify small molecule agonists of the estrogen receptor beta (ER-beta) signaling pathway - cell viability counter screen (AID 1259380; active = well fitted curve in the direction sought with a large enough effect in the repeat runs; an effect the other way counts as inactive or inconclusive; note: nearly all actives have a fitted effect of over 30% in size); conditions: ER-beta-bla HEK293T viability, CellTiter-Glo luminescence, 16 h; series mostly up to 92.4 µM
How it was run: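 Luminescence read-out (CellTiter-Glo, 30 min, room temp) taken in the same wells as the beta-lactamase reporter assay; ER-beta-UAS-bla HEK293T cells exposed to DMSO-dissolved compounds for 16 hr at 37C in 2% charcoal-stripped FBS medium.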

[4] = qHTS assay to identify small molecule antagonists of the estrogen receptor beta (ER-beta) signaling pathway - cell viability counter screen (AID 1259382; active = well fitted curve in the direction sought with a large enough effect in the repeat runs; an effect the other way counts as inactive or inconclusive;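 note: HEK293T cells carrying ER-beta-UAS-bla reporter stimulated with estradiol; nearly all actives have a fitted effect of over 55% in size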); conditions: ER-beta-UAS-bla HEK293T viability, CellTiter-Glo luminescence, 16 h; series mostly up to 92.4 µM
How it was run: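 Luminescent ATP read-out (CellTiter-Glo, 30 min, RT) taken in the same wells as the bla reporter assay. HEK293T ER-beta-UAS-bla cells in 2% charcoal-stripped FBS were exposed to compounds with 1nM E2 for 16 hr at 37C.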

[5] = molecular target: Estrogen receptor (Homo sapiens) (UniProt P03372); test: qHTS assay to identify small molecule agonists of the estrogen receptor alpha (ER-alpha) signaling pathway in the presence of an antagonist (AID 1259383); conditions: VM7Luc4E2 cells, ERE-luciferase, +ICI-182,780, 22 h; series mostly up to 92.4 µM; note: top concentration of the series differs between compounds; nearly all actives have a fitted effect of over 15% in size
Estrogen receptor (Homo sapiens), sequence (P03372 whole entry, looked up): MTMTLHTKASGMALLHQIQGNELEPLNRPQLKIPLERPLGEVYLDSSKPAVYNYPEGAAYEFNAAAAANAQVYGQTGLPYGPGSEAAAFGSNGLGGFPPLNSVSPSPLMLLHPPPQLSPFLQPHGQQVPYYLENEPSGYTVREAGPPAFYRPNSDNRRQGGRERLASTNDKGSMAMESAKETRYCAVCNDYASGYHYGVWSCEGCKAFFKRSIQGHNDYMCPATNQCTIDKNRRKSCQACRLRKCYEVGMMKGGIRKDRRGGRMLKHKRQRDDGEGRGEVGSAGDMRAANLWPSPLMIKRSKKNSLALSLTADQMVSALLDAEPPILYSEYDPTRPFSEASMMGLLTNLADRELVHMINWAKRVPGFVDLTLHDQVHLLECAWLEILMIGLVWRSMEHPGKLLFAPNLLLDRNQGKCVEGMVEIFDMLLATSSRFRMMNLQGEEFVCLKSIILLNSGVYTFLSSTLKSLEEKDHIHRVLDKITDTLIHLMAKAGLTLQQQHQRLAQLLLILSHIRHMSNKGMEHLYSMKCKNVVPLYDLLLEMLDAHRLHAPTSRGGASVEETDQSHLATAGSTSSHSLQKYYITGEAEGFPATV
How it was run: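 Luciferase luminescence (ONE-Glo, 30min at room temperature) measured in VM7Luc4E2 cells after 22hr compound exposure at 15 concentrations, with 10.0nM ICI-182,780 final present; cells express endogenous ER-alpha and carry four EREs upstream of luciferase.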

[6] = qHTS assay to identify small molecule agonists or antagonists of the thyroid stimulating hormone receptor (TSHR) signaling pathway - wild type cell line counter screen (AID 1259384); conditions: HEK293 wild type, cAMP HTRF counter-screen, active compounds read high; series mostly up to 92.4 µM
How it was run: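 Counter screen in untransfected Hek293: compounds (15-point titration, triplicate) plus phosphodiesterase inhibitor Ro20-1724 added after 18 h plating; 30 min RT. Intracellular cAMP via competitive d2/cryptate immunoassay, 1 h incubation.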

[7] = molecular target: Estrogen receptor beta (Homo sapiens) (UniProt Q92731); test: qHTS assay to identify small molecule agonists of the estrogen receptor beta (ER-beta) signaling pathway (AID 1259377; active = well fitted activation curve with a large enough effect in the signal ratio in the repeat runs, not every such curve was filed as active; the % refers to the signal ratio); conditions: ER-beta-UAS-bla HEK293T, beta-lactamase FRET ratio, 16 h; series mostly up to 92.4 µM
Estrogen receptor beta (Homo sapiens), sequence (Q92731 whole entry, looked up): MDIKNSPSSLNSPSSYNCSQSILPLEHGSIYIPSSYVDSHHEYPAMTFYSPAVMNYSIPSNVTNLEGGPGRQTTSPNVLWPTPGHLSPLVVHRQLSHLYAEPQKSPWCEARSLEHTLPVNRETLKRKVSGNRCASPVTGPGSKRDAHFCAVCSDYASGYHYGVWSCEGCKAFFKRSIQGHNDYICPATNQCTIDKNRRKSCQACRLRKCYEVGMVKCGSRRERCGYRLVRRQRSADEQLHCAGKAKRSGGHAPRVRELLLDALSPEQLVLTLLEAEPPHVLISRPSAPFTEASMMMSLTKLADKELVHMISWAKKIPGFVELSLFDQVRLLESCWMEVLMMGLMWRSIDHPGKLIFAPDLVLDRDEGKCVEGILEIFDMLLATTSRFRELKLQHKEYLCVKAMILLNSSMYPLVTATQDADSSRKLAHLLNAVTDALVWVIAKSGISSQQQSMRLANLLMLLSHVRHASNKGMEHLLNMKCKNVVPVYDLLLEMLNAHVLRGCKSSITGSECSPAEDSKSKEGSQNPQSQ
How it was run: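 Ratiometric beta-lactamase FRET read-out came after 2 h substrate loading at room temperature. It followed 16 h compound treatment at 37C of GripTite HEK293T cells carrying a UAS-bla reporter, plated in 2% charcoal-stripped FBS medium.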

[8] = molecular target: Estrogen receptor beta (Homo sapiens) (UniProt Q92731); test: qHTS assay to identify small molecule antagonists of the estrogen receptor beta (ER-beta) signaling pathway (AID 1259378; active = well fitted inhibition curve with a large enough effect in the signal ratio in the repeat runs, not every such curve was filed as active; the % refers to the signal ratio); conditions: ER-beta-UAS-bla HEK293T, beta-lactamase FRET ratio, 16 h; series mostly up to 92.4 µM
How it was run: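 Antagonist mode: compounds added to beta-lactamase reporter HEK293T ER-beta-UAS cells stimulated with E2 (1nM final), 16 hr at 37C. LiveBLAzer B/G FRET substrate, 2 hours room temperature, fluorescence read-out.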

[9] = molecular target: Thyrotropin receptor (Homo sapiens) (UniProt P16473); test: qHTS assay to identify small molecule antagonists of the thyroid stimulating hormone receptor (TSHR) signaling pathway (AID 1259385); conditions: TSHR-HEK293 cAMP HTRF, TSH-stimulated antagonist mode; series mostly up to 92.4 µM; note: nearly all actives have a fitted effect of over 20% in size
Thyrotropin receptor (Homo sapiens), sequence (P16473 whole entry, looked up): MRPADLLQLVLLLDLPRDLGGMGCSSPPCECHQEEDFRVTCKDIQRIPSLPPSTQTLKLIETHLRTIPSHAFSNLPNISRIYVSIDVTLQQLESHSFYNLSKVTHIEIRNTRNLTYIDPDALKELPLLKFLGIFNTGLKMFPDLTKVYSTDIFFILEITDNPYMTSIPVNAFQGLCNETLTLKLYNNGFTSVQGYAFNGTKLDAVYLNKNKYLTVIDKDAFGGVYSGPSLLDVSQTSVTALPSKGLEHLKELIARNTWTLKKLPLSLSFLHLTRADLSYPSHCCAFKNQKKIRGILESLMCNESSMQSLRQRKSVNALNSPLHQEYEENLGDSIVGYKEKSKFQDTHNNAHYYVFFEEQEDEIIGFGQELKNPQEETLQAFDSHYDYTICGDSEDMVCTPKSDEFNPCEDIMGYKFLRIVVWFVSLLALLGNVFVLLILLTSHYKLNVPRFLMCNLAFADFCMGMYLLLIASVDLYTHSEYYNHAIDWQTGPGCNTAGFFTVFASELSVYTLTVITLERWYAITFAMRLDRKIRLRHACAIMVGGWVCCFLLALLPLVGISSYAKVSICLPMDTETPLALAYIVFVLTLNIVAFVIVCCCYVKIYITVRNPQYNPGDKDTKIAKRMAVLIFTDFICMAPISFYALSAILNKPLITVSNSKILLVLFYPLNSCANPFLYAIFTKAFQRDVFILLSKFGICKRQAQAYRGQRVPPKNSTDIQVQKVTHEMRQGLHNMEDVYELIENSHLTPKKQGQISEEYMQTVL
How it was run: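 Antagonist mode: compound-treated TSHR-expressing HEK293 cells were stimulated with 1.5 ng/mL TSH (final) in presence of Ro20-1724 for 30 min at RT. HTRF cAMP detection after 1 h; each compound tested at 15 concentrations, triplicate.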

[10] = molecular target: Androgen receptor (Homo sapiens) (UniProt P10275); test: qHTS assay to identify small molecule agonists of the androgen receptor (AR) signaling pathway in the presence of an antagonist (AID 1259381); conditions: MDA-kb2 MMTV-luciferase, AR agonist + nilutamide, 16 h; series mostly up to 42.5 µM; note: nearly all actives have a fitted effect of over 15% in size
Androgen receptor (Homo sapiens), sequence (P10275 whole entry, looked up): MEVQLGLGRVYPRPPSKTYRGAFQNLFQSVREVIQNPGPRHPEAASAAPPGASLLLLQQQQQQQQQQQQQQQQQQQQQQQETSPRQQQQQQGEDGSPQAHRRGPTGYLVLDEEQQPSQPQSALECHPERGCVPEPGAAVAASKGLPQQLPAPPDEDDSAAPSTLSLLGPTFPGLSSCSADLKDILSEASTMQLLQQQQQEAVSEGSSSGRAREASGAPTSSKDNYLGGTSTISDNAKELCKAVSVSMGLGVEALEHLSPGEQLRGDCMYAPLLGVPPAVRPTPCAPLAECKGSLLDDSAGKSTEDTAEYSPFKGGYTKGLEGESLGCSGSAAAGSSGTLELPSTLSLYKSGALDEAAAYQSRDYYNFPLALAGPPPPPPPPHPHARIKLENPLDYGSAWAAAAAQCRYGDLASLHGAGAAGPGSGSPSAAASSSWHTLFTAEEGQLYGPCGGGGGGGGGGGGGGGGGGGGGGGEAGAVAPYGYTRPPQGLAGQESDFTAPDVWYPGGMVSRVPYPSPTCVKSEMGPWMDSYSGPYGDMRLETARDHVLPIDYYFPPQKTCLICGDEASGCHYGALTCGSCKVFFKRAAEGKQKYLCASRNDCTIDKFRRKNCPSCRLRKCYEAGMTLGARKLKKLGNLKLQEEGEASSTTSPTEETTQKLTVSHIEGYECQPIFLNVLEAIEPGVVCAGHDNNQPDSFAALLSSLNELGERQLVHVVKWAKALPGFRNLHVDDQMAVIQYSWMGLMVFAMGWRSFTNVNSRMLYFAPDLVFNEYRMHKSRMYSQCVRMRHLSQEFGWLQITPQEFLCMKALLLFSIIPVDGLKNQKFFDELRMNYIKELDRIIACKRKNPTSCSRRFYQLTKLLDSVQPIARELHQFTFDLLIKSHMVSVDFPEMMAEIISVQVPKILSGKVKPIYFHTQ
How it was run: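 Luciferase read-out (ONE-Glo, 30min room temperature) in MDA-kb2 MMTV-reporter cells; agonist mode run in presence of AR antagonist nilutamide, 3.0uM final. Compounds tested as 15-point series, 16hr exposure at 37C, 0% CO2.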

CN(C)C(=O)Oc1cccc([N+](C)(C)C)c1
Potency [1]: inactive
Potency [2]: inactive
Potency [3]: inactive
outcome [4]: inactive
outcome [5]: inactive
outcome [6]: inactive

CN1CCN(c2cc3c(nn2)Oc2ccccc2N3C)CC1
activity change, negative = inhibition [1]: -8.36% [at 19 µM]
activation [7]: 7.81% [at 19 µM]
activity change, negative = cytotoxicity [2]: 0.723% [at 19 µM]
activity change, negative = cytotoxicity [3]: 2.64% [at 19 µM]
activity change, negative = cytotoxicity [4]: -0.299% [at 19 µM]
cAMP activity change [6]: -3.2% [at 18.9 µM]

CC1=CCC(O)(C(C)C)CC1 (stereo not given)
Potency [1]: inactive
Potency [8]: inactive
Potency [2]: inactive
Potency [3]: inactive
outcome [4]: inactive
outcome [5]: inactive
outcome [6]: inactive
outcome [9]: inactive

CCN[C@@H]1C[C@H](N)[C@@H](OC2OC(CN)=CCC2N)[C@H](O)[C@H]1O[C@H]1OC[C@](C)(O)[C@H](NC)[C@H]1O (stereo not given in full)
activity change, negative = inhibition [1]: 2.07% [at 0.349 µM]
activity change, negative = cytotoxicity [2]: 0.828% [at 0.35 µM]
activity change, negative = cytotoxicity [3]: 6.54% [at 0.349 µM]
activity change, negative = cytotoxicity [4]: 16.4% [at 0.349 µM]

O=S(=O)(O)c1cccc(S(=O)(=O)O)c1
Potency [1]: inactive
Potency [2]: inactive
Potency [3]: inactive
Potency [10]: inactive
outcome [4]: inactive
outcome [5]: inactive
outcome [6]: inactive
outcome [9]: inactive

Nc1ccn([C@@H]2O[C@H](CO)[C@@H](O)C2O)c(=O)n1 (stereo not given in full)
Potency [1]: inactive
Potency [2]: inactive
Potency [3]: inactive
outcome [4]: inactive
outcome [5]: inactive

O=C(O)c1cn(C2CC2)c2cc(N3CCNCC3)c(F)cc2c1=O
Potency [1]: inactive
Potency [7]: inactive
Potency [2]: inactive
outcome [4]: inactive
outcome [5]: inactive
outcome [6]: inactive
outcome [9]: inactive

CCN1C=CN(C)C1C (stereo not given)
Potency [1]: inactive
Potency [2]: inactive
outcome [4]: inactive
outcome [5]: inactive
outcome [6]: inactive
outcome [9]: inactive

CC(C)C[C@@H](N)C(=O)O
activity change, negative = inhibition [1]: 18.9% [at 19 µM]
activity change, negative = cytotoxicity [2]: 0.366% [at 19 µM]
activity change, negative = cytotoxicity [3]: 2.37% [at 19 µM]
activity change, negative = cytotoxicity [4]: 1.92% [at 19 µM]
cAMP activity change [6]: 1.68% [at 18.9 µM]
activity change, negative = inhibition [9]: 2.7% [at 19 µM]

C=C[Si](OC(C)=O)(OC(C)=O)OC(C)=O
Potency [1]: 30.6 µM (active)
Potency [3]: inactive
Potency [10]: inactive
outcome [4]: inactive
outcome [5]: inactive
outcome [6]: inactive
outcome [9]: inactive

O=S(=O)(O)c1cccc2ccccc12
Potency [1]: inactive
Potency [2]: inactive
Potency [3]: inactive
outcome [4]: inactive
outcome [6]: inactive
outcome [9]: inactive

[Ca+2]
Potency [1]: inactive
Potency [2]: inactive
Potency [3]: inactive
outcome [4]: inactive
outcome [6]: inactive
outcome [9]: inactive

CC[N+](CC)(CC(=O)Nc1c(C)cccc1C)Cc1ccccc1 (tested in a mixture with another compound)
Potency [1]: inactive
Potency [2]: inactive
outcome [4]: inactive
outcome [6]: inactive
outcome [9]: inactive

NCCCC(N)(C(=O)O)C(F)F (stereo not given)
Potency [1]: inactive
Potency [2]: inactive
outcome [4]: inactive
outcome [6]: inactive
outcome [9]: inactive

CCCCCC(C)N (stereo not given)
Potency [1]: inactive
Potency [3]: inactive
Potency [10]: inactive
outcome [4]: inactive
outcome [6]: inactive
outcome [9]: inactive

CC(=O)Oc1cccc(C)c1
Potency [1]: inactive
Potency [2]: inactive
Potency [3]: inactive
outcome [4]: inactive
outcome [5]: inactive
outcome [6]: inactive
outcome [9]: inactive

CCOc1ccc2nc(S(N)(=O)=O)sc2c1
Potency [1]: inactive
Potency [2]: inactive
Potency [3]: inactive
outcome [4]: inactive
outcome [5]: inactive
outcome [9]: inactive

CC(C(=O)O)c1cccc(Oc2ccccc2)c1 (stereo not given)
Potency [1]: inactive
Potency [2]: inactive
outcome [4]: inactive

CO[C@@]1(NC(=O)C(C(=O)O)c2ccc(O)cc2)C(=O)N2C(C(=O)O)=C(CSc3nnnn3C)CO[C@@H]21 (stereo not given in full)
Potency [1]: inactive
Potency [3]: inactive
outcome [4]: inactive
outcome [5]: inactive
outcome [6]: inactive

Cc1ccc(C(=O)Nc2ccc(S(=O)(=O)O)c3cc(S(=O)(=O)O)cc(S(=O)(=O)O)c23)cc1NC(=O)c1cccc(NC(=O)Nc2cccc(C(=O)Nc3cc(C(=O)Nc4ccc(S(=O)(=O)O)c5cc(S(=O)(=O)O)cc(S(=O)(=O)O)c45)ccc3C)c2)c1
Potency [1]: inactive
Potency [2]: inactive
outcome [4]: inactive
outcome [5]: inactive
outcome [6]: inactive
outcome [9]: inactive

Cc1c(N)c(=O)n(-c2ccccc2)n1C
Potency [1]: inactive
Potency [2]: inactive
outcome [4]: inactive
outcome [6]: inactive
outcome [9]: inactive

C[N+]1(CC2COC(c3ccccc3)(c3ccccc3)O2)CCCCC1 (stereo not given)
activity change, negative = inhibition [1]: -10.9% [at 19 µM]
activity change, negative = cytotoxicity [2]: 4% [at 19 µM]
activity change, negative = cytotoxicity [4]: 0.56% [at 19 µM]

CC(=O)c1cnccn1
Potency [1]: inactive
Potency [3]: inactive
outcome [4]: inactive
outcome [5]: inactive
outcome [6]: inactive

Cc1ccccc1N=C(N)N=C(N)N
Potency [1]: inactive
Potency [2]: inactive
outcome [4]: inactive
outcome [6]: inactive
outcome [9]: inactive

COc1cccc(OC)c1C(=O)N[C@@H]1C(=O)N2[C@@H]1SC(C)(C)[C@@H]2C(=O)O
Potency [1]: inactive
Potency [2]: inactive
Potency [3]: inactive
outcome [4]: inactive
outcome [6]: inactive
outcome [9]: inactive

COc1cc(C(=O)NCc2ccc(OCCN(C)C)cc2)cc(OC)c1OC
Potency [1]: inactive
Potency [2]: inactive
Potency [3]: inactive
outcome [4]: inactive
outcome [5]: inactive
outcome [6]: inactive
outcome [9]: inactive

CC(C)[C@H]1CC[C@@H](C)CC1=O
Potency [1]: inactive
Potency [2]: inactive
outcome [4]: inactive
outcome [6]: inactive
outcome [9]: inactive

O=S(=O)(O)c1cccc2c(S(=O)(=O)O)cccc12
Potency [1]: inactive
Potency [2]: inactive
Potency [3]: inactive
outcome [4]: inactive
outcome [6]: inactive
outcome [9]: inactive
